The results in this text go back to PubChem BioAssay (NCI).

Structures are written as SMILES. This is part of a sample that, as a whole, favours compounds with a hit. Of some 83,000 tested, about 20% had one in any assay.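 Negative percent growth values reflect cell death: -40 means 40% of the cells present at the start died, and -100 means all died.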 Activity calls are given as the source filed them. Rule for the calls: active = growth percent below 10; inactive = the rest.

The first assay has as its system SF-539 CNS. The assay can be described thus: NCI-60 one-dose screen, 48 h (100 = growth as untreated, 0 = no growth, -100 = all killed). As to conditions: 10 µM.
Regarding `O=C(Nc1ccc(I)cc1F)c1cc(-c2ccc(F)cc2F)ccc1O`, the growth is 0.0441% (active).

As for `CN1CCN(c2ccc(C(=O)/C=C/c3ccc(C#N)cc3)cc2)CC1`, the growth was 56.3% (inactive).

As for `Cc1ccc([N+](=O)[O-])c(C(=O)Nc2ccc(-c3ccc4c(c3)NC(=O)/C4=C\c3ccc[nH]3)cc2)c1`, the growth was 73.7% (inactive).

On to `CN1CCO/C1=C(/NC(=O)c1ccc(Cl)cc1)[P+](c1ccccc1)(c1ccccc1)c1ccccc1`, for which the growth is 94.5% (inactive).

With `CNCc1cccc2c1OCCCCCC[C@@](C)(O)CC1(CC1)S(=O)(=O)c1ccc(cc1)-c1cnc(N)c(n1)C(=O)N2`, the growth was -98.9% (active).

On to `Cc1cccc(NC(=O)CSc2nc3ccc(F)cc3c(=O)n2-c2ccc(Cl)cc2)c1C`, for which the growth was 25.7% (inactive).

Turning to `CC(=O)OC[C@@]1(C)C2CC[C@]3(C)C(CC=C4C5CC(C)(C)CC[C@]5(C(=O)Nc5ccccc5)CC[C@]43C)[C@@]2(C)C[C@@H](OC(C)=O)[C@@H]1OC(C)=O` (some centres undefined), the growth was 41.6% (inactive).

As to `CC1=C2C(=C[C@@](C)(COCOCCCl)[C@@H]2O)C(=O)[C@](C)(O)C12CC2`, the growth is -65% (active).

`CCN1CCN(Cc2ccc(NC(=O)c3cccc(-n4cc(-c5ccc(NC(C)=O)nc5)nn4)c3)cc2C(F)(F)F)CC1`: the growth was 73.1% (inactive).

As for `O=C(c1ccc(O)cc1)C1[C@H](c2ccc(Br)cc2)[C@@H](c2ccccc2)NC12C(=O)Nc1ccccc12` (some centres undefined), the growth was 41.2% (inactive).

On to `Nc1nnc(-c2c[nH]c3ccc(F)cc23)c(-c2c[nH]c3ncccc23)n1`, for which the growth is 30% (inactive).

Turning to `O=C(c1ccc(Cl)cc1)C1[C@H](c2ccccc2Br)[C@@H](c2ccccc2)NC12C(=O)Nc1ccc(Cl)cc12` (some centres undefined), the growth was 39.7% (inactive).

For `Cc1ccc(NCC(=O)Nn2c(COc3ccccc3)nc3ccccc3c2=O)cc1`, the growth was 51.4% (inactive).

`NS(=O)(=O)c1ccc(N=Nc2c(O)n(CC(=O)Nc3ccccc3Br)c3ccccc23)cc1`: the growth was 5.32% (active).

Regarding `CN(C(=O)c1ccc(C(F)(F)F)cc1C(F)(F)F)c1sc2c(c1C#N)CCC(=O)C2`, the growth was -37.6% (active).

For the molecule `CC(C)(C)Nc1nc2cc(Cl)c(Cl)cc2nc1S(C)(=O)=O`, the growth is 47.3% (inactive).

For the molecule `Cc1ccc(/C(N)=N/c2sc(-c3ccccc3)nc2-c2ccccc2)cc1`, the growth is 79.7% (inactive).

Turning to `O=c1cc(-c2ccccc2)oc2cc(OCCCNCc3ccccc3)cc(O)c12`, the growth is -97.3% (active).

As for `CCOC(=O)C1NN(c2ccc(S(N)(=O)=O)cc2)c2nc3nc(-c4cccs4)cc(-c4cccs4)c3c(=O)n21` (centres undefined), the growth was 63.1% (inactive).

`N#Cc1c(NC(=O)c2ccc(C(F)(F)F)cc2)sc2c1CCC(O)=C2`: the growth was 3.2% (active).

On to `COc1ccc2[nH]cc(/C=N/Nc3ccc(Br)cn3)c2c1`, for which the growth was 18.8% (inactive).

With `Cc1cc(C(F)(F)F)ccc1C(=O)Nc1sc2c(c1C#N)CCC(=O)C2`, the growth was -79.9% (active).

Consider `Cc1ccc(F)cc1N/C=c1\s/c(=C(\C#N)C(=O)Nc2ccccc2)n(-c2ccccc2)c1=O`, for which the growth is 27% (inactive).

As to `CCCn1c(=O)c2[nH]c(-c3ccc(OCc4nc5ccc(C)cc5[nH]4)cc3)nc2n(CCC)c1=O`, the growth is -84.2% (active).

Take `O=C(O)CCCCCCCCCCN1C(=O)/C(=C/c2cnc(-c3ccccc3)s2)SC1=S`: the growth is 110% (inactive).

For `O=C1NC(=NC2CCCCCC2)N/C1=C\c1ccc2ncoc2c1`, the growth is -2.22% (active).

In the case of `COc1ccc2[nH]c(=O)c(CSc3cccc(N)c3)cc2c1`, the growth is 71.3% (inactive).

Regarding `O=C(c1ccc(Cl)cc1)C1[C@H](c2ccc(Br)cc2)[C@@H](c2ccccc2)NC12C(=O)Nc1ccc(Cl)cc12` (some centres undefined), the growth was -58.5% (active).

For `C=CC(=O)Nc1ccc(C(=O)/C=C/c2ccc(N(C)CCF)cc2)c(O)c1`, the growth was -81.5% (active).

As for `COc1cccc(/C=C2\N=C(C)N(CCc3ccc(S(N)(=O)=O)cc3)C2=O)c1`, the growth was 99.8% (inactive).

On to `N#Cc1c(NC(=O)c2ccc(C(F)(F)F)cc2)sc2c1CCC(=O)C2`, for which the growth is -89.2% (active).

On to `COc1cc2oc(-c3cccc(C(=O)Nc4ccc(Cl)cc4)c3)cc(=O)c2c(OCCNC(=O)CNC(=O)OC(C)(C)C)c1OC`, for which the growth is 67.3% (inactive).

With `Cc1ccc(C(=O)NNC(=O)CSc2nc3ccccc3c(=O)[nH]2)cc1`, the growth was 98.7% (inactive).

As to `Brc1ccc(/C=N/Nc2ncnc3sc4c(c23)CCN(Cc2ccccc2)C4)cc1`, the growth is 71.4% (inactive).

As to `Cc1cc2nc3c4ccccc4n(CCO)c3nc2cc1C`, the growth was 37.1% (inactive).

Regarding `O=C1NC(=NC23CC4CC(CC(C4)C2)C3)N/C1=C\c1ccc2ncccc2n1`, the growth was -77.7% (active).

With `CN1CCN(Cc2ccc(C(=O)Nc3cccc(Nc4ccc5cc(O)ccc5n4)c3)cc2C(F)(F)F)CC1`, the growth was -95.5% (active).

A further assay deals with UACC-257 melanoma. The assay is described as above. The following applies: 10 µM.
With `O=C(Nc1ccc(I)cc1F)c1cc(-c2ccc(F)cc2F)ccc1O`, the growth is -7.17% (active).

As to `CN1CCN(c2ccc(C(=O)/C=C/c3ccc(C#N)cc3)cc2)CC1`, the growth is 90.4% (inactive).

As to `Cc1ccc([N+](=O)[O-])c(C(=O)Nc2ccc(-c3ccc4c(c3)NC(=O)/C4=C\c3ccc[nH]3)cc2)c1`, the growth is 81.4% (inactive).

Turning to `CN1CCO/C1=C(/NC(=O)c1ccc(Cl)cc1)[P+](c1ccccc1)(c1ccccc1)c1ccccc1`, the growth was 62.4% (inactive).

Consider `CNCc1cccc2c1OCCCCCC[C@@](C)(O)CC1(CC1)S(=O)(=O)c1ccc(cc1)-c1cnc(N)c(n1)C(=O)N2`, for which the growth was -75% (active).

Consider `Cc1cccc(NC(=O)CSc2nc3ccc(F)cc3c(=O)n2-c2ccc(Cl)cc2)c1C`, for which the growth is 87.7% (inactive).

`CC(=O)OC[C@@]1(C)C2CC[C@]3(C)C(CC=C4C5CC(C)(C)CC[C@]5(C(=O)Nc5ccccc5)CC[C@]43C)[C@@]2(C)C[C@@H](OC(C)=O)[C@@H]1OC(C)=O` (some centres undefined): the growth is 18.5% (inactive).

In the case of `CC1=C2C(=C[C@@](C)(COCOCCCl)[C@@H]2O)C(=O)[C@](C)(O)C12CC2`, the growth is -30.3% (active).

Regarding `CCN1CCN(Cc2ccc(NC(=O)c3cccc(-n4cc(-c5ccc(NC(C)=O)nc5)nn4)c3)cc2C(F)(F)F)CC1`, the growth is 87% (inactive).

Regarding `O=C(c1ccc(O)cc1)C1[C@H](c2ccc(Br)cc2)[C@@H](c2ccccc2)NC12C(=O)Nc1ccccc12` (some centres undefined), the growth was 75.9% (inactive).

Turning to `Nc1nnc(-c2c[nH]c3ccc(F)cc23)c(-c2c[nH]c3ncccc23)n1`, the growth was 105% (inactive).

For `O=C(c1ccc(Cl)cc1)C1[C@H](c2ccccc2Br)[C@@H](c2ccccc2)NC12C(=O)Nc1ccc(Cl)cc12` (some centres undefined), the growth is 42.5% (inactive).

Consider `Cc1ccc(NCC(=O)Nn2c(COc3ccccc3)nc3ccccc3c2=O)cc1`, for which the growth was 83.6% (inactive).

As for `NS(=O)(=O)c1ccc(N=Nc2c(O)n(CC(=O)Nc3ccccc3Br)c3ccccc23)cc1`, the growth is 50% (inactive).

In the case of `CN(C(=O)c1ccc(C(F)(F)F)cc1C(F)(F)F)c1sc2c(c1C#N)CCC(=O)C2`, the growth was 99% (inactive).

Turning to `CC(C)(C)Nc1nc2cc(Cl)c(Cl)cc2nc1S(C)(=O)=O`, the growth was 70.6% (inactive).

As to `Cc1ccc(/C(N)=N/c2sc(-c3ccccc3)nc2-c2ccccc2)cc1`, the growth is 93.9% (inactive).

Take `O=c1cc(-c2ccccc2)oc2cc(OCCCNCc3ccccc3)cc(O)c12`: the growth was -69.7% (active).

Turning to `CCOC(=O)C1NN(c2ccc(S(N)(=O)=O)cc2)c2nc3nc(-c4cccs4)cc(-c4cccs4)c3c(=O)n21` (centres undefined), the growth was 109% (inactive).

Regarding `N#Cc1c(NC(=O)c2ccc(C(F)(F)F)cc2)sc2c1CCC(O)=C2`, the growth was 36% (inactive).

Take `COc1ccc2[nH]cc(/C=N/Nc3ccc(Br)cn3)c2c1`: the growth was 52.6% (inactive).

For `Cc1cc(C(F)(F)F)ccc1C(=O)Nc1sc2c(c1C#N)CCC(=O)C2`, the growth is -39.5% (active).

As to `Cc1ccc(F)cc1N/C=c1\s/c(=C(\C#N)C(=O)Nc2ccccc2)n(-c2ccccc2)c1=O`, the growth is 99% (inactive).

For `CCCn1c(=O)c2[nH]c(-c3ccc(OCc4nc5ccc(C)cc5[nH]4)cc3)nc2n(CCC)c1=O`, the growth was 65.5% (inactive).

On to `O=C(O)CCCCCCCCCCN1C(=O)/C(=C/c2cnc(-c3ccccc3)s2)SC1=S`, for which the growth was 101% (inactive).

Regarding `O=C1NC(=NC2CCCCCC2)N/C1=C\c1ccc2ncoc2c1`, the growth is 48.7% (inactive).

Turning to `COc1ccc2[nH]c(=O)c(CSc3cccc(N)c3)cc2c1`, the growth was 62.3% (inactive).

On to `O=C(c1ccc(Cl)cc1)C1[C@H](c2ccc(Br)cc2)[C@@H](c2ccccc2)NC12C(=O)Nc1ccc(Cl)cc12` (some centres undefined), for which the growth is -49.4% (active).

For `C=CC(=O)Nc1ccc(C(=O)/C=C/c2ccc(N(C)CCF)cc2)c(O)c1`, the growth is -61.6% (active).

In the case of `COc1cccc(/C=C2\N=C(C)N(CCc3ccc(S(N)(=O)=O)cc3)C2=O)c1`, the growth is 101% (inactive).

`N#Cc1c(NC(=O)c2ccc(C(F)(F)F)cc2)sc2c1CCC(=O)C2`: the growth is -71.1% (active).

Turning to `COc1cc2oc(-c3cccc(C(=O)Nc4ccc(Cl)cc4)c3)cc(=O)c2c(OCCNC(=O)CNC(=O)OC(C)(C)C)c1OC`, the growth was 80.8% (inactive).

For the molecule `Cc1ccc(C(=O)NNC(=O)CSc2nc3ccccc3c(=O)[nH]2)cc1`, the growth is 105% (inactive).

`Brc1ccc(/C=N/Nc2ncnc3sc4c(c23)CCN(Cc2ccccc2)C4)cc1`: the growth is 56.7% (inactive).

As for `Cc1cc2nc3c4ccccc4n(CCO)c3nc2cc1C`, the growth was 91.7% (inactive).

As to `O=C1NC(=NC23CC4CC(CC(C4)C2)C3)N/C1=C\c1ccc2ncccc2n1`, the growth is -4.23% (active).

As to `CN1CCN(Cc2ccc(C(=O)Nc3cccc(Nc4ccc5cc(O)ccc5n4)c3)cc2C(F)(F)F)CC1`, the growth was -79.1% (active).
